What was measured:
Conditions in all cases: concentration: 1 μM, replicates: in singlicate; n = 1
[1] = test system: T1, TAK1
T1 construct: gene MAP3K7

[2] = test system: TAOK1
[3] = test system: TAOK2
[4] = test system: TAOK3
[5] = test system: TBK1
[6] = test system: TEC
[7] = test system: TESK1
[8] = test system: TGFBR1
[9] = test system: TGFBR2
[10] = test system: TIE1
[11] = test system: T2, TIE2
T2 construct: gene TEK

[12] = test system: TLK1
[13] = test system: TLK2
[14] = test system: TNIK
[15] = test system: TNK1
[16] = test system: TNK2
[17] = test system: TNNI3K
[18] = test system: T3, TRKA
T3 construct: gene NTRK1

[19] = test system: TRKB
[20] = test system: T4, TRKC
T4 construct: gene NTRK3
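Also: KINOMEscan kinase panel screen.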

| Compound | %Inh [1] [%] | %Inh [2] [%] | %Inh [3] [%] | %Inh [4] [%] | %Inh [5] [%] | %Inh [6] [%] | %Inh [7] [%] | %Inh [8] [%] | %Inh [9] [%] | %Inh [10] [%] | %Inh [11] [%] | %Inh [12] [%] | %Inh [13] [%] | %Inh [14] [%] | %Inh [15] [%] | %Inh [16] [%] | %Inh [17] [%] | %Inh [18] [%] | %Inh [19] [%] | %Inh [20] [%] |
| --- | --- | --- | --- | --- | --- | --- | --- | --- | --- | --- | --- | --- | --- | --- | --- | --- | --- | --- | --- | --- |
| Cc1ccccc1COc1cc(-n2cnc3cc(Cl)ccc32)sc1C(N)=O [GW813349] | 0 | 0 | 3 | 0 | 22 | 0 | 7 | 28 | 0 | 11 | 0 | 0 | 0 | 30 | 12 | 0 | 0 | 0 | 0 | 5 |
| COc1cc2ncn(-c3cc(OCc4ccncc4)c(C(N)=O)s3)c2cc1OC [GSK336313] | 0 | 0 | 0 | 0 | 19 | 6 | 0 | 5 | 0 | 100 | 7 | 0 | 0 | 13 | 0 | 5 | 0 | 0 | 0 | 0 |
| Cc1ccc(-c2ccc3c(ccc4sc5c(c43)NC[C@@H](C)N=C5N(C)C)n2)cn1 | 7 | 0 | 0 | 0 | 0 | 9 | 0 | 0 | 13 | 0 | 0 | 0 | 0 | 2 | 34 | 0 | 0 | 0 | 0 | 0 |
| COc1cc(Nc2nccc(N3CCC(NC(=O)C(C)c4ccc(Cl)cc4)C3)n2)cc(OC)c1OC (stereo not drawn) [GSK1379757] | 0 | 0 | 0 | 0 | 14 | 0 | 27 | 0 | 0 | 10 | 0 | 0 | 0 | 0 | 0 | 6 | 0 | 63 | 0 | 43 |
| CCS(=O)(=O)c1ccc(OC)c(Nc2ncc(-c3ccc(F)cc3)o2)c1.Cl [GW591947] | 0 | 0 | 0 | 0 | 3 | 0 | 1 | 0 | 0 | 0 | 0 | 0 | 0 | 0 | 0 | 12 | 8 | 15 | 0 | 0 |
| O=c1cc(N2CCOCC2)nc2n(Cc3ccc(F)c(Cl)c3)ccn12 [GSK2297099] | 2 | 0 | 0 | 0 | 17 | 12 | 12 | 35 | 0 | 0 | 0 | 11 | 22 | 0 | 0 | 10 | 0 | 0 | 0 | 0 |
| CN1C(=O)C(Nc2ccccc2)=C(c2ccccc2)C1=O [SB-300079] | 0 | 0 | 34 | 0 | 21 | 0 | 2 | 22 | 0 | 0 | 0 | 3 | 41 | 7 | 0 | 0 | 0 | 0 | 9 | 11 |
| O=C(Nc1n[nH]c2cc(-c3ccccc3F)ccc12)C1CC1 [SB-733371] | 0 | 52 | 19 | 24 | 0 | 0 | 1 | 0 | 0 | 0 | 26 | 2 | 0 | 76 | 0 | 0 | 0 | 53 | 0 | 19 |
| CCC(=O)c1c(-c2ccccc2)c2cc(Cl)ccc2c(=O)n1Cc1ccc(C(=O)O)cc1 | 0 | 0 | 0 | 0 | 0 | 10 | 6 | 11 | 0 | 0 | 0 | 0 | 0 | 0 | 0 | 0 | 0 | 0 | 0 | 0 |
| CN(C)c1cc(-c2ccc3c(N)n[nH]c3c2)nc(N)n1 [GSK2219329] | 0 | 0 | 0 | 0 | 9 | 1 | 76 |  | 0 | 0 | 0 | 9 | 0 | 0 | 0 | 1 | 0 | 0 | 0 | 0 |
| Cl.c1ccc(Cn2cnc3cc(Nc4ncnc5ccccc45)ccc32)cc1 [GW272142] | 0 | 0 | 0 | 0 | 7 | 11 | 1 | 6 | 0 | 48 | 0 | 0 | 0 | 0 | 0 | 15 | 0 | 0 | 0 | 0 |
